Assay results: PubChem BioAssay AID1159580 (chemical genetic matrix, 2015)
In all, about 5,500 compounds went through this assay and about 2,000 (36%) were called active. Not shown: some 18% with an inconclusive outcome. Cut-off read from the data, not from the text of the source: active = normalized growth mostly below about 0.91 (no sharp cut-off); inconclusive = no clear call, values can overlap the other calls; inactive = mostly above about 0.92. The list shows a part of the results.

Assay: chemical genetic growth profiling, strain panel (AID 1159580);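 note: tested at 20 µM; growth read once vehicle control cultures reached saturation at 30 °C; 1 = growth at the plate median or of vehicle wells; lower values mean less growth of the strain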
Conditions: S. cerevisiae deletion strains, growth OD

Measured: normalized growth

CN1[C@@H](CC(=O)c2ccccc2)CCC[C@H]1C[C@H](O)c1ccccc1
inactive: locus YAL040C, strain CLN3, active compounds read low 1.01 | locus YCL061C, strain MRC1 (second series), active compounds read low 1.01 | locus YDR150W, strain NUM1, active compounds read low 1.01 | locus YDR363W, strain ESC2, active compounds read low 0.984 | locus YER002W, strain NOP16, active compounds read low 1 | locus YGR229C, strain SMI1, active compounds read low 0.99 | locus YJR075W, strain HOC1, active compounds read low 1.01 | locus YMR263W, strain SAP30, active compounds read low 1.01 | locus YNL128W, strain TEP1, active compounds read low 1 | locus YNL175C, strain NOP13, active compounds read low 1.02 | locus YNL197C, strain WHI3, active compounds read low 1.01 | locus YNL224C, strain SQS1, active compounds read low 1 | locus YOR083W, strain WHI5 (second series), active compounds read low 1.02 | locus YPL241C, strain CIN2, active compounds read low 1.01
